The structures appear in SMILES notation. About 700 (0.19%) of roughly 360,000 compounds were called active.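 How the source made its calls: active means activation above the run's mean over test compounds plus 3 SD (cut at about 23% in these data); inactive means the rest.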 Many of the other results were omitted from the sample, so actives are more common in it than they were.

The target in this experiment is Muscarinic acetylcholine receptor M5 (Homo sapiens) (UniProt P08912). In words: human M5 muscarinic receptor agonists, primary screen, CHO-K1 cells, Fluo-8 calcium fluorescence (AID 624037).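 Further: signal is peak over basal fluorescence ratio across the kinetic read.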 Particulars: CHO-K1 hM5 cells, at 3 µM, stronger effect = higher value, 0% DMSO wells, 100% maximal acetylcholine response.
Chain of Muscarinic acetylcholine receptor M5 (Homo sapiens) (P08912 whole entry, looked up): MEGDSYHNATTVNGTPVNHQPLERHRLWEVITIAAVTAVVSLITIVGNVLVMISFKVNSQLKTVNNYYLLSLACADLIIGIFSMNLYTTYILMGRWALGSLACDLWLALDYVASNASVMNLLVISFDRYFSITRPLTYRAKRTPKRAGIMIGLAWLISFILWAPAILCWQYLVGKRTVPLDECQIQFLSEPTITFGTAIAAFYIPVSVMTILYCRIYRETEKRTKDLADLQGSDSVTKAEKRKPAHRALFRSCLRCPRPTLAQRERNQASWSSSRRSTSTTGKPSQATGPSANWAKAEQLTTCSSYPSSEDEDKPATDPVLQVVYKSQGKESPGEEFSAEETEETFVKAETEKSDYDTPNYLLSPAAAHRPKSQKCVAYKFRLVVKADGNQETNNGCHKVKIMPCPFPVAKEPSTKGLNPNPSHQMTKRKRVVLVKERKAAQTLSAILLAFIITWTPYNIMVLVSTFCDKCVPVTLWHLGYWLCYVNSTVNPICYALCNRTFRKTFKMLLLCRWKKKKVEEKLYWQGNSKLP
On to `COc1ccc(C(C[N+](=O)[O-])n2nc(C)cc2C)cc1` (stereo not drawn), for which the activation is 1.97% (inactive). The result for `CCC(C)(C)NC(=O)CN(C(=O)CCC(=O)Nc1nccs1)c1ccc2c(c1)OCO2` reads -2.1% (inactive); that for `COc1ccc(NC(=O)CCS(=O)(=O)c2cc3c(cc2Cl)NC(=O)CO3)cc1OC`, -3.81% (inactive). On to `COc1cc(Cl)c(S(=O)(=O)n2cnc(C)c2)cc1Cl`, for which the activation is 0.51% (inactive). Turning to `CCN(CC)c1ccc(NC(=O)CN2C(=O)NC3(CCc4ccccc43)C2=O)cc1` (stereo not drawn), the activation was 2.57% (inactive).

With `O=C(C1CCN(S(=O)(=O)c2cccs2)CC1)N1CCCCCC1`, the activation is -3.68% (inactive). On to `Cc1cccc(C)c1NC(=O)CNC(=O)Cc1ccc(Br)cc1`, for which the activation was -2.94% (inactive). For the compound `O=[N+]([O-])/C=C1\CCCCCN1`, the activation is -0.84% (inactive). Next, `COc1ccc(CCN2C(=O)c3[nH]nc(-c4ccccc4O)c3C2c2ccc(C)cc2)cc1OC` (stereo not drawn): -2.41% (inactive); `Cc1c(C(=O)NCc2ccc(C#N)cc2)sc(=O)n1Cc1ccc(C(=O)N(C)C)cc1`: 0.99% (inactive). For `O=C1C(=O)N(CC2COc3ccccc3O2)c2ccccc21` (stereo not drawn), the activation is 26.9% (active).

In the case of `C[C@@H]1CN([C@H](C)CO)S(=O)(=O)c2ccc(C#CC3CCCCC3)cc2O[C@H]1CN(C)C(=O)Cc1ccncc1`, the activation was 1.87% (inactive). The result for `Cc1occc(=O)c1OCc1c(Cl)cccc1Cl` reads -4.28% (inactive); that for `COc1ccc(C(=O)/C=C/Nc2ccccn2)cc1`, 78% (active); that for `NS(=O)(=O)c1cccc(NC(=O)CC23CC4CC(CC(Br)(C4)C2)C3)c1`, -1.18% (inactive).

With `Cc1csc(=O)n1CC(=O)OCC(=O)N(CC(C)C)c1c(N)n(Cc2ccccc2)c(=O)[nH]c1=O`, the activation was 3.34% (inactive). Next, `CCC(CC)NC(=O)CSc1nnc(-c2c[nH]c3ccccc23)o1`: -0.74% (inactive).

As to `Cc1cc(C)c2c(c1)cc(C)c1nnc(SCC(=O)Nc3cc(C)on3)n12`, the activation was 3.15% (inactive). Regarding `CCOC(=O)Cn1c(=O)oc2cc(S(=O)(=O)NCC3CCCO3)ccc21` (stereo not drawn), the activation was 1.72% (inactive). The result for `O=C(NC(=S)Nc1ccc(Cl)cc1Cl)C1CC1` reads -3.08% (inactive). As to `CCCS(=O)(=O)N1CCN(C(=O)c2cccs2)CC1`, the activation was 2.49% (inactive). Turning to `CCn1cc(C(=O)NCC2COc3ccccc3O2)c2cc(OC)c(OC)cc2c1=O` (stereo not drawn), the activation was 1.23% (inactive). Regarding `CC(C)C[C@H]1CNC(=S)N1C[C@H]1CCCN1C[C@H](Cc1ccc(O)cc1)N1C[C@H](Cc2ccc(O)cc2)N(CC2CCCCC2)C1=S`, the activation was -1.54% (inactive). Next, `COC(=O)CSc1snnc1-c1ccc(Cl)c(Cl)c1`: -7.41% (inactive); `COc1ccc(C)cc1NC(=O)CSc1nnc(CC(=O)Nc2ccccc2F)n1C`: -1.92% (inactive); `CCOCCCNC(=O)c1ccc(CS(=O)(=O)c2cccc(C(F)(F)F)c2)o1`: -2.51% (inactive).

In the case of `O=c1[nH]oc(O)c1-c1ncc(C(F)(F)F)cc1Cl`, the activation is -1.47% (inactive). As for `O=C(CCCN=C1NS(=O)(=O)c2ccccc21)OCC(=O)c1ccc(F)c(F)c1`, the activation was 37.2% (active).

With `COc1ccc(NC(=O)CN2C(=O)COc3ccc(S(=O)(=O)N4CCOCC4)cc32)c(OC)c1`, the activation is 0.4% (inactive). Next, `CCNC(=O)C1(C)CCCN(Cc2noc(-c3ccccc3OC)n2)C1` (stereo not drawn): 1.13% (inactive); `COCCN(C(=O)CCC(=O)Nc1ccccn1)C(C(=O)NCCC(C)C)c1ccc(OC)cc1` (stereo not drawn): -1.86% (inactive); `Nc1nc2c(ncn2[C@@H]2O[C@H](CNCc3ccc(OCCCN4CCOCC4)cc3)[C@@H](O)[C@H]2O)c(=O)[nH]1`: 0.62% (inactive). Regarding `Cn1cccc1C(C#N)c1ccccc1C#N` (stereo not drawn), the activation is -3.67% (inactive).

In the case of `COC(=O)c1ccc(OC(=O)c2nn(C)cc2Cl)c(OC)c1`, the activation is -3.16% (inactive). The result for `CC(C)[C@H](NC(=O)Nc1ccc(S(N)(=O)=O)cc1)C(=O)O` reads -2.17% (inactive); that for `CCC1CCCCN1S(=O)(=O)Cc1ccccc1Cl` (stereo not drawn), -4.8% (inactive); that for `COc1ccc(NC(=S)NCc2cccs2)c(OC)c1`, -3.29% (inactive). As for `O=c1[nH]cnc(O)c1C(c1ccc(F)cc1)c1c(O)nc[nH]c1=O`, the activation was 0.85% (inactive).

As to `O=C(/C=C(O)/C=C/c1ccc(O)cc1)/C=C/c1ccc(O)cc1`, the activation was 156% (active).

With `O=C(Cn1cnc2c(OCc3ccccc3)ncnc21)NCc1nc2ccccc2[nH]1`, the activation was -0.16% (inactive). The result for `COC(=O)c1sc(N)c(C(=O)OC)c1COC(=O)CNS(=O)(=O)c1ccc(C)cc1` reads 1.46% (inactive).

Turning to `Nc1ccn(C2CC(O)C(CO)O2)c(=O)n1` (stereo not drawn), the activation is 10.7% (inactive).

For `O=C(NCc1cccc(Cl)c1)C1=CC=CN2CCS(=O)(=O)N=C12`, the activation is -4.02% (inactive). Next, `CCOCCCNC(=S)Nc1ccc2nc(N3CCN(CC)CC3)cc(C)c2c1`: -4.11% (inactive); `Cn1nc(N)c2ncc(C(Cl)(Cl)Cl)nc21`: -0.27% (inactive); `Cc1ccc(C(=O)N(CC(=O)NC2CCCC2)c2ccc(F)cc2)s1`: -2.46% (inactive).

Consider `CCCCN(C)CCNC(=O)CSCc1ccc(C)cc1`, for which the activation is -6.02% (inactive). The result for `CC(=O)NC1=NN(C(C)=O)C(C)(c2ccc(C)cc2)S1` (stereo not drawn) reads 1.09% (inactive); that for `CCCCC[C@H]1CN(C2CCCCC2)C(=O)[C@@H]1CC(=O)NCc1ccc(OC)cc1`, -4.19% (inactive); that for `COc1ccc(NS(=O)(=O)c2ccc(C)c(C(=O)NNC(=O)c3csc(N4CCOCC4)n3)c2)cc1`, -2.51% (inactive). As to `Cc1c(NC(=O)COC(=O)/C=C/c2cccc(F)c2)c(=O)n(-c2ccccc2)n1C`, the activation was 0.67% (inactive). As for `CC(=O)NCC(=O)N(Cc1ccco1)C1(C(=O)NC2CCCC2)CCCCC1`, the activation was -0.72% (inactive). Turning to `CCCn1nc2cc(C(=O)NCc3ccccc3)ccc2c1OCC`, the activation was -0.79% (inactive). As for `COC(=O)c1c(NC(=O)c2ccccc2F)sc2c1C(C(=O)OC)CC2` (stereo not drawn), the activation is 0.55% (inactive). The result for `Cn1cc(CNC(=O)c2ccc(OC3CCN(Cc4ccccn4)CC3)cc2)cn1` reads -4.97% (inactive).

As to `C[C@@H]1CN([C@@H](C)CO)S(=O)(=O)c2ccc(-c3ccc(C(=O)N(C)C)cc3)cc2O[C@@H]1CN(C)Cc1ccccc1C(=O)O`, the activation was -0.69% (inactive). For the compound `Cc1nc(C(=O)Nc2ccc(Cl)cc2)sc1C1(C)CC(c2ccccc2)=NO1` (stereo not drawn), the activation is 1.09% (inactive). For `O=C(O)CC/C(=N\NC(=O)c1ccc(F)cc1)c1ccc(Br)cc1`, the activation is -1.22% (inactive). Next, `Cc1nc(-c2ccc(Cl)cc2)sc1C1(C)CC(c2ccccc2F)=NO1` (stereo not drawn): -0.32% (inactive); `COc1ccccc1C(=O)NC(CCSC)C(=O)NNC(=O)c1csc(N2CCOCC2)n1` (stereo not drawn): -2.2% (inactive); `Cc1nc(C(=O)NCc2ccccc2)sc1C1(C)CC(c2cccnc2)=NO1` (stereo not drawn): 25.4% (active).

In the case of `Cc1ccc(S(=O)(=O)N2C[C@H]3n4c(=O)ccc(=O)n4C[C@H](OC(=O)NC4CCCC4)[C@@]3(O)C2)cc1`, the activation was 0.5% (inactive). Next, `CCOc1ccc(CNC(=O)CCC(=O)N2CCSc3ccccc32)cc1`: 3.47% (inactive); `O=C(COc1ccc([N+](=O)[O-])cc1Cl)Nn1cnnc1`: -0.29% (inactive).

As for `c1ccc2c(c1)OCC(CNc1ncnc3nc[nH]c13)O2` (stereo not drawn), the activation was 108% (active). Next, `CC(C)C(=O)Nc1ccc2c3c(cccc13)CC2`: -5.26% (inactive). The result for `COc1ccc(OCCCn2cccc2/C=C2/C(=N)N3OC(C)=CC3=NC2=O)cc1` reads 0.09% (inactive); that for `CCOc1ccc(C(=O)NC(=S)Nc2ccc(N3CCOCC3)c(Cl)c2)cc1[N+](=O)[O-]`, -0.99% (inactive); that for `COc1cccc(CNc2nc(NCc3cccs3)nc3ccsc23)c1`, 27.2% (active). The result for `COc1ccc(S(=O)(=O)N2CCC(C(=O)NCCC(=O)Nc3ccccc3OC)CC2)cc1` reads -1.33% (inactive); that for `CCC(C)C1(C2CCCC2)NC(=O)NC1=O` (stereo not drawn), -2.24% (inactive); that for `CC#CC[N+](C)(C)CCCCCC`, -16.5% (inactive). Regarding `C/C=C/c1ccc(OCC(=O)OCC(=O)Nc2c(C)nn(-c3ccccc3)c2C)c(OC)c1`, the activation was 0.8% (inactive). Take `CC(C)[C@H](NC(=O)N1CC(=O)Nc2ccccc21)C(=O)N[C@@H](Cc1c[nH]c2ccccc12)C(=O)O`: the activation was 1.96% (inactive). Take `Cc1ccc(CNC(=O)c2cccc3c2C(=O)c2ccc(N4CCC(C)CC4)cc2S3(=O)=O)cc1`: the activation is 4.93% (inactive). Next, `Cc1nnc(SCC(=O)Nc2ncc3c(n2)CC(C)(C)CC3=O)s1`: -1.69% (inactive); `CCOC(=O)c1cnc(SC)nc1Sc1ccc(Cl)cc1Cl`: -3.12% (inactive). Next, `CCCn1c(=O)c2c(C(F)(F)F)cc(-c3cccs3)nc2n(CCC)c1=O`: -2.81% (inactive); `CC1(C)OC(=O)C2=C(CC(c3ccccc3)OC2CCc2ccccc2)O1` (stereo not drawn): -0.45% (inactive). Turning to `Cc1ccccc1NC(=S)NC(=O)Cc1ccc(Cl)cc1`, the activation is 25.7% (active). Next, `C/C(=C/C(=O)N1CCN(C)CC1)C(=O)O`: -1.65% (inactive); `CCCCCCSc1nsc(N)n1`: -2.92% (inactive). Next, `CCOc1ccc(NC(=O)CN(C)C(=O)COc2cccc(CC)c2)cc1OCC`: -0.57% (inactive).

(Values after PubChem BioAssay AID624037 (The Scripps Research Institute Molecular Screening Center, 2012).)
